# This is a sample that favours compounds with a hit; in the whole collection about 3.2% have one here.
# AMA1-RON2 inh – qHTS for Inhibitors of AMA1-RON; Towards Development of Antimalarial Drug Lead: Primary Screen; Potency, µM (doses to about 58.2 µM), for inactives: top-dose activity change, negative = inhibition, usual class: inhibitors; actives 0.2% (n = 360,000); AlphaScreen AMA1-biotinylated RON2 peptide binding;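 also: potency is read from the fitted curve at half-maximal effect; 0% = vehicle wells and -100% = peptide control; nearly all actives have a fitted effect of over 45% in size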
#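 AMA1 (3D7) with his tag at 25 nM final met compounds first, then biotinylated RON2 peptide at 25 nM; detection used donor plus acceptor beads, 10 µg/mL apiece, read by AlphaScreen after 30 min at room temperature.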
# LmPK inh – qHTS Assay for Inhibitors of Leishmania Mexicana Pyruvate Kinase (LmPK) | purified LmPK, Kinase-Glo ATP luminescence, 1 h | Potency, µM (top dose mostly 57.5 µM), without a hit: top-dose activity change, negative = inhibition, hits mostly inhibitors | actives 0.37% (n = 290,000) | AID 1721, 2009; also: potency is read from the fitted curve at half-maximal effect; % is scaled to controls: 0 for no effect and ±100 for the full control effect
# Target sequence (Q27686 whole entry, looked up): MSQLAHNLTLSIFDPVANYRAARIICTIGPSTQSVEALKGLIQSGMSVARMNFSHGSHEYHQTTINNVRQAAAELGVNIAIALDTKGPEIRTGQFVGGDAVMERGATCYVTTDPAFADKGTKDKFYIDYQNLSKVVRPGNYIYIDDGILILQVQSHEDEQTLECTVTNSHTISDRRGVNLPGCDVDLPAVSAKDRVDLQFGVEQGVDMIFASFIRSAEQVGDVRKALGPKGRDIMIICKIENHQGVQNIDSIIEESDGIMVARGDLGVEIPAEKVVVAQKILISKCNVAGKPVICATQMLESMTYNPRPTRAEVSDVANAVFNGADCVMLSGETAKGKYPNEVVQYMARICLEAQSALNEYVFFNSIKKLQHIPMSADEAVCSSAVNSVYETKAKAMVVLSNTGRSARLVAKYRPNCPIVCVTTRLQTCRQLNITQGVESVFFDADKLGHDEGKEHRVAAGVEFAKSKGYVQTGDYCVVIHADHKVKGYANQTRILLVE
#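 ATP generated from ADP (0.1 mM) and PEP (0.5 mM) by 0.1 nM LmPK over 1 h at room temperature (pH 7.2 imidazole buffer) was detected by coupled luciferase luminescence. Values were normalized to uninhibited and no-enzyme wells.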
# Tb PYK inh – qHTS of Trypanosoma Brucei Inhibitors. TbPYK enzyme, Kinase-Glo Plus ATP luminescence, 45 min. Potency, µM (doses to about 76.8 µM), for inactives: top-dose activity, negative = inhibition, usual class: inhibitors. actives 0.12% (n = 410,000). AID 624173, 2012; also: potency is read from the fitted curve at half-maximal effect; % is scaled to controls: 0 for no effect and ±100 for the full control effect; nearly all actives have a fitted effect of over 50% in size
#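 T. brucei PYK with substrate was exposed to pin-transferred compounds across a concentration series, then started with 130 uM ADP (final). After 45 min at room temperature, Kinase-Glo Plus luminescence was read, normalized and curve-fitted.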
# RE007 growth inh – qHTS Assay for Inhibitors of the HIV-1 protein Vpr; S. pombe RE007 Vpr strain, BacTiter-Glo ATP luminescence, 24 h; Potency, µM (doses to about 92.2 µM), for inactives: at the highest dose activity change, negative = less growth, hits mostly inhibitors; actives 0.21% (n = 360,000); active = well fitted falling curve with a large enough effect; inconclusive = small, poorly fitted or top-dose-only effect; inactive = no such curve, though single readings can be large or run the other way; also: potency is read from the fitted curve at half-maximal effect; % is scaled to controls: 0 for no effect and ±100 for the full control effect; nearly all actives have a fitted effect of over 50% in size
#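 Fission yeast RE007 carrying one integrated HIV-1 vpr copy, seeded at OD 0.01 in PMG+AL medium with 23 nL pinned compound. Grown 24 h at 30 degrees; viability read by BacTiter-Glo luminescence after 5 min.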
# Sm TGR block – qHTS Assay for the Inhibitors of Schistosoma Mansoni Peroxiredoxins; Schistosoma mansoni thioredoxin glutathione reductase (TGR), Q962Y6; purified TGR, DTNB reduction, TNB absorbance 405 nm; Potency, µM (titrated, usually from 114 µM), for inactives: at the highest dose activity change, negative = inhibition, most hits filed as inhibitors; actives 3% (n = 360,000); also: potency is read from the fitted curve at half-maximal effect; % is scaled to controls: 0 for no effect and ±100 for the full control effect; nearly all actives have a fitted effect of over 60% in size
#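 Kinetic colorimetric format: TGR-catalysed, NADPH-driven DTNB reduction monitored via TNB absorbance. Enzyme dispensed at 20 nM; compound exposure 15 min at room temperature before reaction start.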
# LmPK confirm – Confirmation Assay for Inhibitors of Leishmania Mexicana Pyruvate Kinase (LmPK). shares compounds with LmPK inh. purified LmPK, Kinase-Glo ATP luminescence, 1 h. Potency, µM (top dose mostly 57.5 µM), inactives show at the highest dose activity change, negative = inhibition, actives largely listed as inhibitors. actives 40% (n = 150). AID 2559, 2010;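 active = compounds giving a full or partial concentration-response curve, as inhibitors or activators; inconclusive = weak, top-dose-only or unclear curve responses; inactive = no response at any tested dose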
# An asterisk follows results filed as active; ? = inconclusive; nt = no result shown; [ ] = remark or other dose. Unless noted, calls follow the shape of the dose curve; as a rule, active = well fitted curve in the direction sought with a large enough effect; inconclusive = small, poorly fitted or top-dose-only effect, or another doubt; inactive = no such curve, though single readings can be large; an effect the other way counts as inactive or inconclusive.
SMILES,AMA1-RON2 inh,LmPK inh,Tb PYK inh,RE007 growth inh,Sm TGR block,LmPK confirm
COCCN(C(=O)CCC(=O)Nc1cc(C)on1)C(C(=O)NC1CCCC1)c1ccccc1C (centres undefined),0%,0%,6%,14%,4%,nt
Cc1cc(O)c(-c2cc(O)c(C)cc2O)cc1O,?,0.71µM*,?,0%,1.3µM*,?
c1ccc2nc(-c3nc4ccccc4[nH]3)ccc2c1,21%,4.5µM*,?,?,0%,9.2µM*
Cc1ccc(Oc2ccccc2/C=C2\SC(=O)N(C)C2=O)cc1,29%,-5%,-2%,-7%,-19%,-4%
Cn1c(=O)n(C)c2cc(N3CCOCC3)c(NS(=O)(=O)c3ccc(Br)cc3)cc21,nt,nt,1%,nt,8%,nt
CC(=O)Nc1ccc(NC(=O)c2oc3ccc4c(c3c2C)C(=O)CC(C)(C)O4)cc1,nt,nt,-1%,nt,-10%,nt
O=C(CCC1N=C2c3ccccc3N=C(SCc3ccc(F)cc3)N2C1=O)NCc1ccc(F)cc1 (centres undefined),nt,nt,0%,nt,10%,nt
COc1cc2c(cc1OC)-c1nnnn1C(C)(C)C2,-9%,-1%,-11%,-6%,9%,nt
O=C(c1ccccc1)n1c(=S)nc2ccccn21,-20%,4.5µM*,?,-26%,3%,18µM*
Cc1cc(C)c(S(=O)(=O)c2ccccc2)c(OC(=O)c2ccc(Cl)cc2Cl)n1,-1%,4%,-9%,27%,23%,nt
Nc1ncnc2c1ncn2C1OC(COP(=O)(O)O)C(O)C1O (centres undefined),-1%,16µM*,-23%,?,7%,5.8µM*
O=C(/C=C/c1ccc(F)cc1)N1CCN(S(=O)(=O)/C=C/c2ccccc2)CC1,-10%,5%,2%,-6%,0%,nt
CCn1c(-c2ccccc2Cl)nn(CC(=O)Nc2ccc(OC)cc2)c1=S,-4%,-5%,0%,-9%,4%,11%
O=C(Nc1cccc(O)c1)C(=O)Nc1ccccn1,-1%,7.9µM*,?,?,3%,21µM*
Cc1ccc(C(=O)N2c3ccccc3CC2C)o1 (centres undefined),-28%,6.3µM*,-19%,?,-22%,?
CC(C)N(c1ccccc1)c1ccc(NC(=O)[C@@H]2O[C@H](CO)[C@H](O)[C@H](O)[C@H]2O)cc1,12%,nt,-1%,-14%,nt,nt
CCOC(=O)C(C(C)=O)c1c(Br)c(O)c(O)c2c(C(=O)c3ccc(C)cc3)coc12 (centres undefined),-27%,5.6µM*,-18%,-7%,4.5µM*,-7%
CC(C)C(NC(=O)c1ccc2c(c1)OCO2)C(=O)N/N=C\c1ccco1 (centres undefined),0%,-1%,-4%,-2%,5%,8%
COc1ccc(-c2cc3nc(C)cc(N)n3n2)cc1,2%,3.5µM*,22µM*,16µM*,-1%,5.8µM*
CCOC(=O)c1nnn(-c2nonc2N)c1-c1ccc(C)cc1,-2%,7%,-1%,0%,7%,5%
CCC(=O)OC1[C@@H](N2CCCCC2)C[C@H]2[C@@H]3CC[C@H]4C[C@H](OC(C)=O)[C@@H](N5CCCCC5)C[C@]4(C)[C@H]3CC[C@]12C (some centres undefined),nt,nt,0%,nt,nt,nt
C[C@@H]1CC2[C@@H]3C[C@H](F)C4=CC(=O)C(Cl)=C[C@]4(C)[C@@]3(F)[C@H](O)C[C@]2(C)[C@@]1(O)C(=O)CO (some centres undefined),nt,nt,0%,nt,nt,nt
Cc1cccc(C(=O)NC2CCN(C(=S)NCc3ccco3)CC2)c1,-21%,-8%,-4%,-4%,-1%,-1%
CCc1ccc(CNCc2c(C(=O)O)n(Cc3ccc(C)cc3)c3cc(C)ccc23)cc1,nt,nt,-10%,nt,-7%,nt
Cc1ccc(C(=O)NNC(=O)CSc2nnc(-c3ccncc3)n2-c2ccc(C)cc2)cc1,nt,-23%,nt,nt,0%,3%
SMILES,AMA1-RON2 inh,LmPK inh,Tb PYK inh,RE007 growth inh,Sm TGR block,LmPK confirm
Cc1ccc(C)c(/C(O)=C2/C(=O)C(=O)N(CCN3CCOCC3)C2c2ccco2)c1 (centres undefined),-7%,2%,4%,-4%,20µM*,10%
O=C(COc1ccc(Br)cc1)Nc1ccncc1,-2%,4%,-9%,-22%,-30%,nt
CN1CCc2cccc3c2C1Cc1ccc(O)c(O)c1-3 (centres undefined),?,3.2µM*,-3%,12%,nt,1%
CCN(Cc1ccncc1)Cc1cn(C)nc1-c1ccc(Oc2ccccc2)cc1,0%,2%,4%,1%,1%,-2%
CCOC(=O)c1c(C)[nH]c(C)c1S(=O)(=O)N1CCN(c2ccccc2OC)CC1,nt,nt,-4%,nt,-9%,nt
O=C(COC(=O)CCC(=O)c1ccc(F)cc1)Nc1ccc(F)cc1F,22%,2.2µM*,0%,-1%,-23%,-8%
Cc1ccc(S(=O)(=O)Cc2ccc(C(=O)N3CCN(c4ccccn4)CC3)o2)cc1,-4%,1%,1%,-4%,?,nt
COc1ccc(-c2cnc(C)o2)cc1S(=O)(=O)Nc1ccc(C)c(F)c1,nt,nt,1%,nt,-4%,nt
Cc1cc(C)c(S(=O)(=O)n2ccc(-c3ccc(OCCN(C)c4ccccn4)cc3)n2)c(C)c1,-4%,3%,-5%,-4%,2%,2%
COCCn1c(=NC(=O)CSC(C)=O)sc2cc(F)ccc21,-1%,0%,-4%,-15%,7%,nt
Cc1ccnc(NC(c2ccccc2)c2ccc3cccnc3c2O)c1 (centres undefined),-78%,nt,68%,?,nt,nt
Cc1ccc(-c2cc3c(nn2)-c2ccccc2C3=O)cc1,-11%,7.1µM*,?,-18%,-17%,10µM*
Cc1cc(C)c(NC(=O)c2cccc(NC(=O)c3ccco3)c2)c(C)c1,0%,-2%,-7%,-9%,-8%,nt
CCOc1ccc2oc(=O)cc(CN3CCN(C(=O)c4ccc(Cl)cc4)CC3)c2c1,nt,nt,4%,nt,-7%,nt
Cn1cc(CN(Cc2ccccc2)C[C@@H]2CCC(=O)N2)c(-c2ccccc2F)n1,-10%,-1%,-2%,-2%,-6%[57.1 µM],6%
O=C(c1ccco1)N1CCN(C(c2ccccc2Cl)c2nnnn2Cc2ccco2)CC1 (centres undefined),-25%,4%,-19%,3%,?,nt
Cc1cc(O)cc(=O)n1Cc1ccco1,0%,-5%,1%,-1%,0%,nt
CCCCc1nc2c(c3c1C[C@H](C)OC3)CN(S(=O)(=O)c1ccc(C)cc1)CC2,nt,0%[11.5 µM],nt,nt,nt,nt
c1ccc(C2=NNC(=NC3CC3)SC2)cc1,27%,4.5µM*,?,?,-5%,15µM*
COC(=O)c1ccccc1NC(=O)c1ccc2c(c1)CCN2S(C)(=O)=O,nt,nt,1%,nt,-8%,nt
COc1ccccc1C(=O)NCCC(=O)N(Cc1ccco1)Cc1cccs1,-16%,-1%,1%,12%,?,nt
CCC(CC)c1nn2c(=O)cc(COc3ccc(NC(=O)c4ccccc4Cl)cc3)nc2s1,nt,nt,-1%,nt,5%,nt
